Hits are enriched below; roughly 3.9% of the tested compounds scored in any of these assays.
BRCA1 expr up: qHTS Assay to Identify Small Molecule Activators of BRCA1 Expression | Potency, µM (top dose mostly 46.1 µM), most hits filed as activators | 380,000 compounds, 1.1% hits | MCF7-BRCA1-FFLuc reporter, luminescence, 48 h; response scale: scaled: vehicle 0%, 10 µM genistein 100%; note: nearly all actives have a fitted effect of over 80% in size
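Activators of BRCA1 expression were detected as increased firefly luciferase luminescence in engineered MCF7 cells after 48 h compound incubation. Signals were scaled to genistein 10 microM as full activation.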
PLK1 PBD block: qHTS for Inhibitors of PLK1-PDB (polo-like kinase 1 - polo-box domain): Primary Screen; Serine/threonine-protein kinase PLK1 (Homo sapiens), P53350; Plk1 PBD binding of FITC phosphopeptide, fluorescence polarization; Potency, µM, hits mostly inhibitors; 360,000 compounds, 2.8% hits; AID 720504, 2013; note: series mostly up to about 57 µM; nearly all actives have a fitted effect of over 65% in size
Tb PFK inh: qHTS Assay to Find Inhibitors of T. brucei phosphofructokinase | T. brucei PFK, ADP-Glo luminescence | ATP-dependent 6-phosphofructokinase (Trypanosoma brucei brucei), O15648 | 330,000 compounds, 0.17% hits | Potency, µM (series often up to 57.5 µM), actives largely listed as inhibitors; note: nearly all actives have a fitted effect of over 60% in size
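ADP-Glo luminescence quantified ADP after 45 min at room temperature, with 1.25 nM T. brucei PFK, 0.1 mM ATP and 0.5 mM fructose-6-phosphate in pH 8.0 TEA buffer. qHTS titrations up to 57 µM; curves classified by quality.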
VDR inh: Inhibitors of the vitamin D receptor (VDR): qHTS; Vitamin D3 receptor (Homo sapiens), P11473; VDR-SRC2-3 peptide fluorescence polarization, 2 h; Potency, µM, usual class: inhibitors; 400,000 compounds, 0.93% hits; AID 504847, 2011
Target sequence (P11473 whole entry, looked up): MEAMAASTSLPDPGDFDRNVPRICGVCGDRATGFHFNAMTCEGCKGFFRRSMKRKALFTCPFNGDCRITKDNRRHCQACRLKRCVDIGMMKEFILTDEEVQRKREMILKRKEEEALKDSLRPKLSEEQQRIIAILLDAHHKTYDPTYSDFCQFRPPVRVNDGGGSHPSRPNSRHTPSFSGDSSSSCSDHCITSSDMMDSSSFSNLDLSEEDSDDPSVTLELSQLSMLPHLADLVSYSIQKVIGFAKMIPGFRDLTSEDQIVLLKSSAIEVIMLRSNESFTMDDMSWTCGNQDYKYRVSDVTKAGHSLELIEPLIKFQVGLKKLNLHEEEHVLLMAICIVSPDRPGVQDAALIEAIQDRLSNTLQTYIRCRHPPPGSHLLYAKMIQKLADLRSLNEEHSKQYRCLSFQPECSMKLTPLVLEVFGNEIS
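Compounds are added to VDR with labelled SRC2-3 coactivator peptide and held 2 h at room temperature. Inhibition of the VDR–peptide interaction is then read as a change in fluorescence polarization.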
Hits are given with their value; . = inactive; ? = inconclusive; / = not tested or not shown; ! = not active in a repeat; [ ] = remark or other dose. Calls come from the whole dose curve; as a rule, active = well fitted curve in the direction sought with a large enough effect; inconclusive = small, poorly fitted or top-dose-only effect, or another doubt; inactive = no such curve, though single readings can be large; an effect the other way counts as inactive or inconclusive.

SMILES	BRCA1 expr up	PLK1 PBD block	Tb PFK inh	VDR inh
CC1CCCC(NC(=O)COC(=O)c2ccc(N(C)C)cc2)C1C (stereo not given)	.[1.84 µM]	.	.	.
CCCCNC(=O)C1(C)CCN1C(=O)c1ccc(OC)c(F)c1 (stereo not given)	.	.	/	/
O=C(Nc1ccc2ncccc2c1)c1ccccc1	.	8.4µM	.	?
CN(Cc1ccco1)c1ncnc2ccc(-c3ccoc3)cc12	.	/	?	50.1µM!
O=C(CC(Nc1ccc(Cl)cc1Cl)C(=O)O)c1ccccc1 (stereo not given)	.	.	.	79.4µM
CC(=O)c1sc(NC(C)c2ccccc2)nc1C (stereo not given)	.	.	.	.
Cc1nnc(SCC(=O)Nc2ccc3c(c2)OCCO3)n1N	.	.	.	.
Cc1cccc(C)c1NC(=O)CN1C(=O)S/C(=C\c2cccn2-c2cccc(C(=O)O)c2)C1=O	.	42µM	.	.
Clc1ccc(-n2ncc3c(NCc4ccccn4)ncnc32)cc1	10µM	.	.	.
CCOC(=O)C(NC(C)=O)(Nc1ccc(S(=O)(=O)Nc2ncccn2)cc1)C(F)(F)F (stereo not given)	.	29.9µM	.	?
Cc1ccc(C(=O)Nc2nnc(S(=O)(=O)N(C)Cc3ccco3)s2)cc1	/	/	/	.
O=C(NCC1CC1)c1ccc2sc([C@@H]3O[C@H](CO)[C@H](O)[C@H](O)[C@H]3O)nc2c1	.	.	/	/
CCn1nnc2c(N3CCCC3)ncnc21	.	/	/	?
COCCCNC(=O)CCCn1c(SCC(=O)c2ccc(Br)cc2)nc2c(sc3ccccc32)c1=O	/	/	/	.
C/C(=N\NC(=O)c1c(Br)cnn1C)c1ccc(NC(=O)c2ccc(F)cc2)cc1	7.94µM	.	?	.
C=CCNc1ncnc2c1cnn2-c1cccc(C)c1	2.2µM	.	.	.
CCc1ccc(OC2=NS(=O)(=O)c3ccccc32)cc1	.	12µM	.	.
O=C(CS(=O)(=O)c1ccccc1)Nc1nnc(Cc2ccccc2)s1	.	13.4µM	.	.
CNc1ccc(Br)cc(C(=O)/C=C/c2ccc(OC)cc2OC)c1=O	.	?	.	?
Cc1ccc(S(=O)(=O)N2CCCc3cc(NC(=O)c4cccc(Cl)c4)ccc32)cc1	/	/	/	.
CN(Cc1ccco1)c1ncnc2ccc(-c3ccccc3Cl)cc12	.	/	.	50.1µM!
c1ccc2[nH]c(-c3cscn3)nc2c1	11µM	.	.	.
C/C(=N\NC(=O)c1cccc(O)c1)c1cccc(NC(=O)c2ccc(F)cc2)c1	3.98µM	.	.	.
COc1ccc(N=C2NC(=O)/C(=C\C=C\c3ccco3)S2)cc1	.	21.2µM	.	.
CCc1c(C)sc2c1CCN(C(=O)Nc1ccccc1Cl)C2c1ccc(OC)cc1 (stereo not given)	/	/	/	.
SMILES	BRCA1 expr up	PLK1 PBD block	Tb PFK inh	VDR inh
CCOc1ccc(C(c2c(O)cc(C)n(CCOC)c2=O)N2CCC(C)CC2)cc1 (stereo not given)	/	/	/	.
O=C(CCN1CCCCC1)c1ccccc1	.	15µM	.	.
CCCS(=O)(=O)c1nnnn1-c1cccc(OC)c1	.	13µM	.	?
CC1CCN(C(=O)c2ccc(-c3ccccc3Cl)o2)CC1	?	.	.	.
COc1ccccc1N1CCN(Cc2cc(=O)c(OCC(=O)NC(C)C)co2)CC1	.	9.47µM	.	?
COc1ccc2cnoc(=O)c2c1OC	/	/	/	.
O=C1/C(=C/c2ccncc2)CCc2ccccc21	.	.	.	?
CN(C)CC(=O)c1ccc(-c2ccccc2)cc1	.	.	.	?
O=C(CSc1ccccc1C(=O)O)c1ccc([N+](=O)[O-])cc1	.	12µM	.	?
CCNc1nc(NC(N)=S)nc(NC(C)(C)C)n1	.	27µM	.	.

Screening results: PubChem BioAssay, National Center for Advancing Translational Sciences (NCATS)
